According to PMC4336329 (PLoS ONE, 2015):
The campaign covered roughly 310,000 compounds. About 14,000 (4.5%) showed an effect of 50% or more. The effect is printed as a negative number. This is one part of a sample in which strong results are shown more often than they occur.

These compounds were tested against human ether-à-go-go-related gene (hERG) potassium channel (human, UniProt Q12809) (assay: primary screen, population patch clamp on CHO cells stably expressing hERG; higher = less effect of the substance).
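Further: peak tail current of the secondary pulse compared with the same well before compound.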

Sequence of human ether-à-go-go-related gene (hERG) potassium channel (Q12809 whole entry, looked up): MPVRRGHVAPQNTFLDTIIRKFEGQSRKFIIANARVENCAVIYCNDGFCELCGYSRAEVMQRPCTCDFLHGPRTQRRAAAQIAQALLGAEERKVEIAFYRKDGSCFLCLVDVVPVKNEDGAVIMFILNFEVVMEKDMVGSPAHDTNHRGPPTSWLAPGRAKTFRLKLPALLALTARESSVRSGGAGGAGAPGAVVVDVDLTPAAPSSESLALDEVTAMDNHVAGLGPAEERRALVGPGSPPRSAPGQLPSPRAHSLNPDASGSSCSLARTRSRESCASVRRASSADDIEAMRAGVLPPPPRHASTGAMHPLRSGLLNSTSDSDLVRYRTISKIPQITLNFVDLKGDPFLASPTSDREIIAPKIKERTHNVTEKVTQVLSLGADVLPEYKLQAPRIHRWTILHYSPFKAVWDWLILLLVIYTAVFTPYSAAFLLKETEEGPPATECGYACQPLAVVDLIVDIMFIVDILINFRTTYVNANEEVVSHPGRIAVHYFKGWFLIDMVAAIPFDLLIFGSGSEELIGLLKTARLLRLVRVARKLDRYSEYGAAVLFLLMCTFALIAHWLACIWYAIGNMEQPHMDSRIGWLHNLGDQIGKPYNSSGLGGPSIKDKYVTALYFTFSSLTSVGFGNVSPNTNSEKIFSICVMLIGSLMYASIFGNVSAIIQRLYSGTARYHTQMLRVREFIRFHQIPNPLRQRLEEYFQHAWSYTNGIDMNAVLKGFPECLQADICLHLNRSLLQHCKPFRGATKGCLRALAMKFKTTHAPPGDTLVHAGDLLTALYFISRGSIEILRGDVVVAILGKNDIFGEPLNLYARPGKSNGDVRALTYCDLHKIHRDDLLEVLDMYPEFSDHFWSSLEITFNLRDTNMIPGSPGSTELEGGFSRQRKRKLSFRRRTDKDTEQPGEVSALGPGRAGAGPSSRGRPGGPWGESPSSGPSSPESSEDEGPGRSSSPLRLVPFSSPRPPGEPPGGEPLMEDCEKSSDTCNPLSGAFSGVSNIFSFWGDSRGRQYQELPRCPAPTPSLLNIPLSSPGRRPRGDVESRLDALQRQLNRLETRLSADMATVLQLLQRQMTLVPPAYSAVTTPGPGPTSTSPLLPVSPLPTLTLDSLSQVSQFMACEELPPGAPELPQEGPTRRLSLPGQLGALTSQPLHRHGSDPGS

SMILES | hERG current change (%, negative = inhibition) at 10uM
C=CCc1ccccc1OCC(O)CN1CCN(c2ccccc2F)CC1.Cl (stereo not shown) | -40.9%
O=C(Nc1ccc2c(c1)OCO2)Oc1ccccc1 | -7.16%
Cc1cc(NCCCN2CCOCC2)n2ncc(-c3ccccc3)c2n1 | -21%
CCc1nnc(NC(=O)CCC(=O)NC2CCCC2)s1 | -3.36%
CCc1ccc(CNCCc2ccc(F)cc2)cc1 | -72.8%
Cc1cccc(CCNC(=O)C2CCCN(c3ncnc4c3nc3n4CCCCC3)C2)c1 (stereo not shown) | -59.8%
BrCC(Br)C1CCC(Br)C(Br)C1 (stereo not shown) | 20.6%
O=[N+]([O-])c1ccc(CN2CCN(Cc3c[nH]c4ccccc34)CC2)cc1 | -77.8%
COc1ccc(-c2n[nH]c(=S)n2C2CCCCC2)cc1 | 20.2%
CN1CCc2nc(SCc3ccccc3Br)c(C#N)cc2C1 | -28.2%
COc1cc(COCC(O)CN2CCCCC2C)cc(OC)c1OC.Cl (stereo not shown) | 20.6%
COc1cccc(COCC(O)CN2CCC(C(N)=O)CC2)c1 (stereo not shown) | 12.3%
CCCOc1ccc(N2CC(C(=O)Nc3ccc(N4CCOCC4)cc3)CC2=O)cc1 (stereo not shown) | 36%
COc1cc(-c2nc(S(=O)(=O)c3ccc(Cl)cc3)c(N3CCOCC3)o2)cc(OC)c1OC | -3.17%
C=CCSc1nnc(COc2ccc(=O)n(-c3ccccc3)n2)n1CC | -2.15%
CCn1cnc2cc(NCc3ccc(C)cc3)ccc21 | -40.4%
O=C(O)c1ccc2c(c1)OCCO2 | 3.19%
Oc1c(Br)cc(Cl)cc1C=Nc1ccc(N2CCOCC2)cc1 | 19.6%
Oc1ccccc1C1NN=C(c2ccccc2)S1 (stereo not shown) | -15%
Cc1ccc2nc(N(CCCN(C)C)C(=O)c3ccc4c(c3)CCCC4)sc2c1.Cl | -71.5%
CC(C)CCNC(=O)C1CCCN(S(=O)(=O)c2ccc(-n3cnnn3)cc2)C1 (stereo not shown) | 22.5%
Cc1ccc(OCC(=O)N(Cc2cccs2)C2CCS(=O)(=O)C2)cc1 (stereo not shown) | -8.3%
CC1(C)CC2(CC(c3ccccc3)Oc3cc(O)ccc32)NC(=S)N1 (stereo not shown) | -1.82%
COc1ccc(-n2cnnc2SCC(=O)Nc2cccnc2Cl)cc1 | -18.7%
Cc1ccc(OCc2cc(C(=O)N3CCC(C(O)C(C)C)CC3)no2)cc1C (stereo not shown) | -23.1%
CCOc1ccc(-n2c(SCc3ccc(C#N)cc3)nnc2-c2cccnc2)cc1 | -71.9%

SMILES | hERG current change (%, negative = inhibition) at 10uM
OCCC1CN(Cc2ccccn2)CCN1C1CCCC1 (stereo not shown) | 9.91%
CNC(=O)c1cc(S(=O)(=O)Nc2ccc3c(c2)OCO3)ccc1C | 4.42%
COc1ccc(OC)c(/C=N/N(CCC#N)C2=NS(=O)(=O)c3ccccc32)c1 | 6.86%
CCOc1cccc(-c2c(C(=O)N/N=C/c3ccncc3)nnn2-c2nonc2N)c1 | -9.65%
CCN(CC)Cc1c(C(=O)N/N=C(\C)c2ccncc2)nnn1-c1nonc1N | -80.3%
Cc1ccc(S(=O)(=O)NC(C)C(c2cccs2)N2CCN(C)CC2)cc1 (stereo not shown) | -18%
O=c1[nH]nc(-c2ccc(NCCCO)c([N+](=O)[O-])c2)c2ccccc12 | -9.98%
CC1(C)C2CC=C(/C=N/NC(=O)c3ccccc3Br)C1C2 (stereo not shown) | -2.58%
COCC(=O)N1CCC(Oc2ccc(C(=O)N3CCCCCCC3)cc2)CC1 | 22.7%
CCCN1C2CCCC1CC(NC(=O)c1ccc(Br)cc1)C2 (stereo not shown) | -66.3%
Cc1cc(C)n(CC(=O)N2CCCC(N3CCN(Cc4ccc5c(c4)OCO5)CC3)C2)n1 (stereo not shown) | -14.2%
Cl.OCCNc1nc(-c2ccccc2)nc2ccccc12 | 2.57%
Cc1onc(-c2ccccc2Cl)c1C(=O)OCC(=O)N1CCN(c2ccccc2)CC1 | -16.1%
COc1cc(CCCN2C(=S)NC[C@@H]2CC2CCCCC2)cc(OC)c1OC | -1.89%
Cc1cc(C(=O)N/N=C/c2sccc2C)no1 | 17.2%
OCC1(Cc2cccc(F)c2)CCN(Cc2ccc3cccc(F)c3n2)CC1 | -64.7%
COc1ccc(C(=S)N2CCOCC2)cc1OC(=O)c1ccc([N+](=O)[O-])cc1 | -63%
Cc1ccc(N(CC(=O)NCCSCc2ccco2)S(=O)(=O)c2ccc(C)cc2)cc1 | -69.7%
O=C(NCCCN1CCCC1=O)c1cc(NS(=O)(=O)c2ccc(F)cc2)cc(NS(=O)(=O)c2ccc(F)cc2)c1 | -4.88%
CC(=O)N1CCN(c2ccc([N+](=O)[O-])c(NCC3CCCO3)c2)CC1 (stereo not shown) | -18.3%
COc1ccc(-n2c(SCC#N)nnc2-c2cccnc2)cc1 | -34%
C/C(=N\NC(=O)c1ccccc1O)c1cccc(NC(=O)c2ccccc2)c1 | -0.335%
O=C(c1ccc(CN2CCc3ccccc3C2)cc1)N1CCN(c2ccc(F)cc2)CC1 | -68.6%
O=C(c1ccccc1)c1ccc(C(=O)N2CCN(c3ccc(F)cc3)CC2)o1 | -78.4%
COc1ccc(C(C)=O)cc1CSc1nc2cc(C(=O)O)ccc2c(=O)n1Cc1ccccc1 | 12.7%
CCN(Cc1ccccc1)C(=O)COC(=O)c1c(C)nsc1NC | -6.97%
